For some of these results: Measured potencies and affinities stand elsewhere. Calls of active or inactive are those of the source. Unless noted, the rule behind the calls is not given here.
What was measured:
[1] = antimalarial activity against Dd2 strain (AID 2302;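 active = growth inhibition above 50% at the single 2 µM test dose, taken to imply half-maximal potency below 2 µM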;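 note: 0% = DMSO untreated growth and 100% = chloroquine plus artemisinin killed control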); conditions: P. falciparum Dd2 in RBCs, LDH growth readout, 72 h; at 2 µM; stronger effect = higher value
[2] = human hepatoma cell viability loss – ATP luminescence, cytotoxicity control for P. falciparum antimalarial project, primary screen (AID 2303;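 active = inhibition above 50%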;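 note: 0% = DMSO wells and 100% = digitonin-killed cells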); conditions: HepG2 viability, 24-48 h, at 10 µM, stronger effect = higher value
[3] = biological target: L-lactate dehydrogenase (Plasmodium falciparum (isolate CDC / Honduras)) (UniProt Q27743); assay: PfLDH activity inhibition – cell lysate, 3D7 strain, counter-screen for P. falciparum growth inhibition project (AID 2304);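 note: 0% = vehicle and 100% = reference inhibitor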; conditions: P. falciparum 3D7 crude extract, LDH APAD/NBT absorbance; at 2 µM; stronger effect = higher value
[4] = inhibition of 3D7 malaria parasite growth – strain 3D7 (AID 2306);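 note: 0% = DMSO wells and 100% = chloroquine plus artemisinin control wells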; conditions: P. falciparum 3D7 erythrocytic growth, LDH absorbance, 72 h; at 2 µM; stronger effect = higher value
[5] = biological target: Calcium-dependent protein kinase 1 (Plasmodium falciparum (isolate 3D7)) (UniProt P62344); assay: PfCDPK1 kinase inhibitors, biochemical, TCAMS library (AID 1159585; cut-off not given, nearly all actives have IC50 up to about 0.98 µM;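 note: inhibitors leave more ATP so luminescence rises with inhibition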); conditions: recombinant PfCDPK1, Kinase-Glo ATP depletion luminescence
[6] = biological target: Plasmodium falciparum protein kinase 6 (PK6, PF3D7_1337100) (UniProt Q8IDW1); assay: PfPK6 kinase inhibitors, biochemical, TCAMS library (AID 1159586); conditions: recombinant PfPK6, Kinase-Glo ATP depletion luminescence
[7] = biological target: Protein kinase 7 (PK7), Plasmodium falciparum 3D7 (PF3D7_0213400) (UniProt Q7YTF7); assay: inhibition of Plasmodium PK7 catalytic activity – biochemical, TCAMS antimalarial set, Kinase-Glo luminescence (AID 1159587); conditions: recombinant PfPK7, Kinase-Glo ATP depletion luminescence
[8] = biological target: Calcium-dependent protein kinase 4 (Plasmodium falciparum (isolate 3D7)) (UniProt Q8IBS5); assay: PfCDPK4 kinase inhibitors, biochemical, TCAMS library (AID 1159588; cut-off not given, nearly all actives have IC50 up to about 0.91 µM); conditions: recombinant PfCDPK4, Kinase-Glo ATP depletion luminescence
Chain of Calcium-dependent protein kinase 4 (Plasmodium falciparum (isolate 3D7)) (Q8IBS5 whole entry, looked up): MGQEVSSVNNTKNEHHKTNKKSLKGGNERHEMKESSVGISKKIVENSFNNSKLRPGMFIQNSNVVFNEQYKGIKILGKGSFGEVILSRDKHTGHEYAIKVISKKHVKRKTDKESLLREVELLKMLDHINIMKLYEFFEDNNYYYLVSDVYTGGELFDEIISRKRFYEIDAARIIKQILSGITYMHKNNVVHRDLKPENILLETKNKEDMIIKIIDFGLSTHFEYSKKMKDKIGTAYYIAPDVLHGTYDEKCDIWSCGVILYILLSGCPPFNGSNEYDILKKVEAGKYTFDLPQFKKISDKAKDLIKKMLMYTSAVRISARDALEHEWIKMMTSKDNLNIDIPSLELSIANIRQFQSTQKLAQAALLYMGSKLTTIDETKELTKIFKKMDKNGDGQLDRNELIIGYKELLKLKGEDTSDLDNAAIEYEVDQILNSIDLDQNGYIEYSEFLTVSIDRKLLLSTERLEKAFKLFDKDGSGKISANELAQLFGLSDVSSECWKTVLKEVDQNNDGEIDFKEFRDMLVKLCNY

Chain of Plasmodium falciparum protein kinase 6 (PK6, PF3D7_1337100) (Q8IDW1 1-305): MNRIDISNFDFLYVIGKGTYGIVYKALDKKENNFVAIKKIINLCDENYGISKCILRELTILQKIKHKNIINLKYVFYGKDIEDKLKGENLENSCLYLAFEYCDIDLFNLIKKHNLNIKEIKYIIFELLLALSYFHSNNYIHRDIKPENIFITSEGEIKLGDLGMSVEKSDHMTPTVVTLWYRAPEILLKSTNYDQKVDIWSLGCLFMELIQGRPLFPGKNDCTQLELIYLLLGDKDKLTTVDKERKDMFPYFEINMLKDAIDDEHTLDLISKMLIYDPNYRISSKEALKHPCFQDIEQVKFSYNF
Chain of Protein kinase 7 (PK7), Plasmodium falciparum 3D7 (PF3D7_0213400) (Q7YTF7 1-343): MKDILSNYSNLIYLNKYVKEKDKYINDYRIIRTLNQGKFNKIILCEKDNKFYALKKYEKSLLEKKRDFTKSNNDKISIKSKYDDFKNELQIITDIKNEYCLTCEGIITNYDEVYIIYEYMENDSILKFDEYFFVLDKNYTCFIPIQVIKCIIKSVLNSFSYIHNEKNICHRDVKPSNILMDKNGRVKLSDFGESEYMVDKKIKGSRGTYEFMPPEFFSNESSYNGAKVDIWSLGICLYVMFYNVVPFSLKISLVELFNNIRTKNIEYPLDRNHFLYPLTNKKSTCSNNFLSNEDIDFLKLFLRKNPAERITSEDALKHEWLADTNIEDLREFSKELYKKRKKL
Chain of Calcium-dependent protein kinase 1 (Plasmodium falciparum (isolate 3D7)) (P62344 whole entry, looked up): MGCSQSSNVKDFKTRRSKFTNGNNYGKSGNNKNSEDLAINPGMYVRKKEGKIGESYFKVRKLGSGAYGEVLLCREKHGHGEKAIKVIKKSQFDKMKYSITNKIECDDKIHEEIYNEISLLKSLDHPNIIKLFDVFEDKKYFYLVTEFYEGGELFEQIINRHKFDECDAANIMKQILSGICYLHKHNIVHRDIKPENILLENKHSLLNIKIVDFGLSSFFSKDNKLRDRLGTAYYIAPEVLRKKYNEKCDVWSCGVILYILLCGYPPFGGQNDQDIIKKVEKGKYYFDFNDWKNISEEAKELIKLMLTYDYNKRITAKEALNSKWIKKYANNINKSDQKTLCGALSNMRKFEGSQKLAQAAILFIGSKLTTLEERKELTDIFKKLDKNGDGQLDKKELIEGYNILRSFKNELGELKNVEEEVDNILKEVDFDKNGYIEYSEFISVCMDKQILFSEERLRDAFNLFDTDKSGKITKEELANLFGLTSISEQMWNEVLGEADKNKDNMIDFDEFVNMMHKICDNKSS
Chain of L-lactate dehydrogenase (Plasmodium falciparum (isolate CDC / Honduras)) (Q27743 whole entry, looked up): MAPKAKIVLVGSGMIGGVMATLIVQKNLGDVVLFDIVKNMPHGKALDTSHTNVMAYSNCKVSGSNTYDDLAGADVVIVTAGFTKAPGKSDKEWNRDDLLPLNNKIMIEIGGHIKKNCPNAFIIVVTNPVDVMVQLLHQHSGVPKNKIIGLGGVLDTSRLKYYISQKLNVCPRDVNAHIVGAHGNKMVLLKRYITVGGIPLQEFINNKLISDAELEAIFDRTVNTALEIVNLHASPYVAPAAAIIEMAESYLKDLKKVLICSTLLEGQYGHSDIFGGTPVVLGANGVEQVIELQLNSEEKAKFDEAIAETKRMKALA

CC(=O)Nc1cccc(C(=O)Nc2ccc(-c3cccc(-c4nc5ccc(F)cc5[nH]4)c3)cc2)c1
inactive: growth inhibition [1] 8% | inhibition [3] 0% | outcome [5] | outcome [6] | outcome [7] | outcome [8]
active: inhibition [2] 90% | growth inhibition [4] 96%

O=C(Nc1ccc(-c2nc3ccccc3[nH]2)cc1)c1cccc(S(=O)(=O)N2CCCC2)c1
active: growth inhibition [1] 64% | growth inhibition [4] 100%
inactive: inhibition [2] 0% | inhibition [3] -5% | outcome [5] | outcome [6] | outcome [7] | outcome [8]

COc1ccc(-c2nc(NC(=O)Cc3ccc4c(c3)OCCO4)sc2C)cc1
inactive: inhibition [2] 0% | inhibition [3] 2% | outcome [5] | outcome [6] | outcome [7] | outcome [8]
active: growth inhibition [1] 99% | growth inhibition [4] 100%

CCCCN(CCCC)CCCN(CCCN(CCCC)CCCC)c1cc(C)nc(Nc2ccc(Br)cc2)n1
inactive: inhibition [3] -4% | outcome [5] | outcome [6] | outcome [7] | outcome [8]
active: growth inhibition [1] 98% | inhibition [2] 51% | growth inhibition [4] 99%

C[C@H](NC(=O)c1c(CN2CCC(NC(=O)CC(C)(C)C)CC2)c(-c2cccs2)nc2ccccc12)C1CCCCC1
inactive: inhibition [2] -3% | inhibition [3] -3% | outcome [5] | outcome [6] | outcome [7] | outcome [8]
active: growth inhibition [1] 70% | growth inhibition [4] 91%

COc1ccc(C(=O)N2CCC3(CC2)C(=O)N(CC(=O)NCC2CCCCC2)CN3c2ccccc2)c(OC)c1
inactive: inhibition [2] 6% | inhibition [3] 4% | outcome [5] | outcome [6] | outcome [7] | outcome [8]
active: growth inhibition [1] 99% | growth inhibition [4] 100%

COc1cc(C(=O)N2CCOC(CCN3CCC[C@H]3C(=O)Nc3ccccc3)(c3ccc(Cl)c(Cl)c3)C2)cc(OC)c1OC (stereo not given in full)
inactive: inhibition [2] 3% | inhibition [3] -2% | outcome [5] | outcome [6] | outcome [7] | outcome [8]
active: growth inhibition [1] 88% | growth inhibition [4] 98%

O=C(/C=C/c1ccc(-c2nc3cc(F)c(F)cc3[nH]2)cc1)NCc1ccc(Cl)c(Cl)c1
active: growth inhibition [4] 100%
inactive: growth inhibition [1] 24% | inhibition [2] 14% | inhibition [3] 4% | outcome [5] | outcome [6] | outcome [7] | outcome [8]

Nc1nccc2ccc(Oc3ccncc3)cc12
inactive: inhibition [2] -3% | inhibition [3] -2% | outcome [5] | outcome [6] | outcome [7] | outcome [8]
active: growth inhibition [1] 81% | growth inhibition [4] 91%

Cc1ccc(Nc2cc(C)nn2-c2nc(C)cc(=O)[nH]2)cc1
inactive: inhibition [3] -3% | outcome [5] | outcome [6] | outcome [7] | outcome [8]
active: growth inhibition [1] 95% | inhibition [2] 54% | growth inhibition [4] 97%

COc1cc(NC(=O)/C=C/c2cc(F)cc(F)c2F)cc(OCCN2CCC3(CC2)OCCO3)c1
active: growth inhibition [4] 98%
inactive: growth inhibition [1] 26% | inhibition [2] 17% | inhibition [3] -3% | outcome [5] | outcome [6] | outcome [7] | outcome [8]

COc1ccc(-c2ccc(NC(=O)c3cccc(C#N)c3)cc2)cc1CN1CCNCC1
active: growth inhibition [4] 101%
inactive: growth inhibition [1] 47% | inhibition [2] 30% | inhibition [3] 8% | outcome [5] | outcome [6] | outcome [7] | outcome [8]

CC1(CCCCN2CCC(c3c[nH]c4cnccc34)CC2)C(=O)Nc2cccc(Cl)c21 (stereo not given)
active: growth inhibition [4] 100%
inactive: growth inhibition [1] -1% | inhibition [2] 26% | inhibition [3] 0% | outcome [5] | outcome [6] | outcome [7] | outcome [8]

COc1ccc2nc(C)cc(Nc3ccc(N4CCN(C)CC4)cc3)c2c1
inactive: growth inhibition [1] 3% | inhibition [2] 1% | inhibition [3] -1% | outcome [5] | outcome [6] | outcome [7] | outcome [8]
active: growth inhibition [4] 101%

N#Cc1cc(C(=O)Nc2ccccc2)c(N)nc1SCC(=O)NC(c1ccccc1)c1cccs1 (stereo not given)
inactive: inhibition [2] 34% | inhibition [3] -1% | outcome [5] | outcome [6] | outcome [7] | outcome [8]
active: growth inhibition [1] 100% | growth inhibition [4] 98%

O=c1cc(NCCCNC2CCCc3c2cc(Cl)c(Cl)c3Cl)[nH]c2ccccc12 (stereo not given)
inactive: inhibition [2] 6% | inhibition [3] -10% | outcome [5] | outcome [6] | outcome [7] | outcome [8]
active: growth inhibition [1] 64% | growth inhibition [4] 100%

O=C(/C=C/c1ccccc1O)N1CCC(CCN2CCC(c3c[nH]c4ccccc34)CC2)CC1
active: growth inhibition [4] 100%
inactive: growth inhibition [1] 15% | inhibition [2] 46% | inhibition [3] -1% | outcome [5] | outcome [6] | outcome [7] | outcome [8]

Cc1cc(NN=Cc2ccccc2[N+](=O)[O-])c2cccc(C)c2n1
inactive: inhibition [2] -6% | inhibition [3] 1% | outcome [5] | outcome [6] | outcome [7] | outcome [8]
active: growth inhibition [1] 100% | growth inhibition [4] 99%

CCn1cc(C=C2Oc3c(ccc(O)c3CN3CCCCC3C)C2=O)c2ccccc21 (stereo not given)
inactive: inhibition [2] -6% | inhibition [3] 6% | outcome [5] | outcome [6] | outcome [7] | outcome [8]
active: growth inhibition [1] 80% | growth inhibition [4] 94%

O=C(Nc1cc(C(F)(F)F)cc(C(F)(F)F)c1)Nc1ccc(Cl)c(Cl)c1
active: growth inhibition [1] 100% | inhibition [2] 58% | growth inhibition [4] 101%
inactive: inhibition [3] 0% | outcome [5] | outcome [6] | outcome [7] | outcome [8]

— PubChem BioAssay
